{"source": "PubChem BioAssay", "note": "Active and inactive are the calls of the source.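 How the source made its calls: active means visually confirmed hit in the image check and inhibition above 20%; inconclusive means visually confirmed hit but inhibition not above 20%; inactive means no visual hit in the image check.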", "data": [{"test": "inhibitors of E-selectin induction by TNFa, primary screen, imaging, HUVEC, immunofluorescence, MLSMR starter and 10KST1 sets (AID 487);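 on inhibition: signal is fraction of cell area covered by stained E-selectin grains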;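 on nuclei count: 100% = median nuclei count of all wells on the same plate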", "conditions": "HUVEC TNFalpha-induced E-selectin immunofluorescence imaging, at 2 µM; inhibition: stronger effect = higher value; nuclei count: measured here: cell number, toxicity", "units": {"nuclei count": "%"}, "values": [{"smiles": "CS(=O)(=O)NCc1nnc(SCC(=O)NC2CCCCC2)n1-c1ccc(F)cc1", "inhibition": "-5.8% (inactive)", "nuclei count": 128}, {"smiles": "O=C(NCC1CCCO1)c1cccc(N2C(=O)C3C4C=CC(C4)C3C2=O)c1", "note": "(stereo unspecified)", "inhibition": "-16.1% (inactive)", "nuclei count": 118}, {"smiles": "CC(=O)Nc1cccc(NC(=O)C2CCCN2C(=O)Nc2ccc(C)cc2)c1", "note": "(stereo unspecified)", "nuclei count": 111, "inhibition": "-3.5% (inactive)"}, {"smiles": "COc1cccc(CN=CC2=C(O)CC(C)(C)CC2=O)c1OC", "inhibition": "-1.5% (inactive)", "nuclei count": 111}, {"smiles": "COC(=O)Cn1c(CN2CCOCC2)nc2c1c(=O)n(C)c(=O)n2C", "nuclei count": 114, "inhibition": "-0.7% (inactive)"}, {"smiles": "O=C(O)c1[nH]c2ccc(Cl)cc2c1CC(=O)N1CCN(C(=O)c2ccco2)CC1", "nuclei count": 103, "inhibition": "-73.3% (inactive)"}, {"smiles": "CC1CCN(c2oc(-c3cccc4ccccc34)nc2C#N)CC1", "inhibition": "-112% (inactive)", "nuclei count": 101}, {"smiles": "Cc1ccc(S(=O)(=O)N2CCN(C(=O)CSC3CCCC3)CC2)c(C)c1", "nuclei count": 110, "inhibition": "-425% (inactive)"}, {"smiles": "CCOC(=O)c1sc2nc(SCC#N)n(CCCN3CCCC3=O)c(=O)c2c1C", "nuclei count": 96.1, "inhibition": "49% (inactive)"}, {"smiles": "COc1cc(C(Nc2ccc3c(c2)OCO3)C(=O)NC2CCCCC2)cc(OC)c1OC", "note": "(stereo unspecified)", "nuclei count": 121, "inhibition": "-35.2% (inactive)"}, {"smiles": "Cc1cc2c(cc(C(=O)OCC(=O)NCc3cccs3)n2C(C)C)o1", "nuclei count": 95.3, "inhibition": "-156% (inactive)"}, {"smiles": "O=C(CSc1nc2ccccc2nc1SCC(=O)N1CCOCC1)N1CCOCC1", "inhibition": "-239% (inactive)", "nuclei count": 115}, {"smiles": "Cc1onc(-c2ccccc2Cl)c1C(=O)Nc1cnn(Cc2ccccc2)c1", "nuclei count": 120, "inhibition": "15.1% (inactive)"}]}]}
